A selection: hits, their analogues and other compounds. The true share with any hit is near 21%.
CHX counter: counter-screen hit for Shiga toxin inhibitors, cycloheximide; actives 12% (n = 300,000); max response, %; cell reporter, cycloheximide protein synthesis inhibition counterscreen; AID 2314; in the data active = max response mostly above about 13%, no sharp cut-off; inactive = mostly below about 14%; note: read at 38.3 µM for the half of the compounds with a filed dose; 0% is about no effect
Pf growth 96h: P. falciparum growth inhibition at 96 hour, primary screen for plastid delayed-death inhibitors; P. falciparum luciferase reporter growth, 96 h; Potency, µM (doses to about 28.7 µM), for the others: top-dose activity change, negative = inhibition, most hits filed as inhibitors; actives 6.9% (n = 320,000); AID 504834; note: potency is the fitted concentration of half-maximal effect; % is set by controls: 0 for no effect and ±100 for the full control effect
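Compounds incubated with erythrocytes infected by luciferase-expressing P. falciparum (2% hematocrit, 0.05% parasitemia final) for 96 hours, 37 C in 5% CO2. Growth inhibition scored as decreased luciferase luminescence.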
Shiga inhibitor: Shiga toxin inhibition. Vero cells, Shiga toxin protein synthesis inhibition reporter. inhibition, % at 38.7 µM. actives 9.2% (n = 290,000). AID 2315; in the data active = inhibition mostly above about 28%, no sharp cut-off; inactive = mostly below about 43%; note: 0% is about no effect
NS1 inh: influenza NS1 inhibition. Potency, µM (top dose mostly 46.1 µM), for inactives: top-dose activity, positive = more growth. actives 0.4% (n = 270,000); calls by dose curve; note: potency is the fitted concentration of half-maximal effect; actives are rising curves; nearly all actives have a fitted effect of over 50% in size
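Read-out: OD600 growth recovery of NS1-expressing budding yeast. Cells grown overnight at 30C in -URA glucose medium, washed, resuspended and diluted 1:100 in 2% galactose assay medium, pH 6.0. Same strain lacking NS1 served as positive control.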
Sm TGR inh: inhibitors of Schistosoma mansoni thioredoxin glutathione reductase. Q962Y6. purified TGR, DTNB reduction, TNB absorbance 405 nm. Potency, µM (top dose mostly 114 µM), inactives show at the top dose activity change, negative = inhibition, most hits filed as inhibitors. actives 3% (n = 360,000). AID 485364; note: potency is the fitted concentration of half-maximal effect; % is set by controls: 0 for no effect and ±100 for the full control effect; nearly all actives have a fitted effect of over 60% in size
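TGR 20 nM + NADPH 100 uM (dispensed conc.), cpd preinc 15 min RT; start with NADPH (500 uM addition) then DTNB (15 mM addition). Kinetic TNB absorbance, 405 nm filter. Four-parameter Hill fit across titration.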
Pf growth 48h: P. falciparum growth inhibition at 48 hours (one generation); Potency, µM (top dose mostly 28.7 µM), for the others: top-dose activity change, negative = inhibition, usual class: inhibitors; P. falciparum luciferase growth in erythrocytes, 48 h; actives 5.9% (n = 310,000); note: potency is the fitted concentration of half-maximal effect; % is set by controls: 0 for no effect and ±100 for the full control effect
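Read-out is firefly luciferase luminescence from an integrated reporter in P. falciparum, so falling signal marks reduced parasite growth. Infected erythrocytes were at 2% hematocrit and 0.1% parasitemia (final) in Albumax-supplemented RPMI 1640.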
* = called active by the depositor; [ ] = dose if it differs, or a comment. Unless noted, calls come from the whole dose curve; as a rule, active = well fitted curve in the direction sought with a large enough effect; inconclusive = small, poorly fitted or top-dose-only effect, or another doubt; inactive = no such curve, though single readings can be large; an effect the other way counts as inactive or inconclusive.

What do the screens show for `Cn1c(SCC(=O)N2CCOCC2)nnc1-c1ccncc1`?
CHX counter: -2; Pf growth 96h: 6%; Shiga inhibitor: -21; NS1 inh: -2%; Sm TGR inh: -10%; Pf growth 48h: 12%

How did O=C(CSc1nc2ccccc2s1)Nc1ncccn1 do in these assays?
CHX counter: 40*; Pf growth 96h: 137%; Shiga inhibitor: 13; NS1 inh: -9%; Sm TGR inh: 6%; Pf growth 48h: 40%

What do the screens show for `COC(CNC(=O)c1ccc(CS(=O)(=O)c2c(Cl)cccc2Cl)o1)OC`?
CHX counter: -4; Pf growth 96h: -26%; Shiga inhibitor: -2; NS1 inh: 6%; Sm TGR inh: 0%; Pf growth 48h: 1%[0.00184 µM]

What do the screens show for `Cc1ccccc1Cn1nc(C)c(NC(=O)c2noc3c2CCc2ccccc2-3)c1C`?
CHX counter: -1; Pf growth 96h: 1.2µM*; Shiga inhibitor: -12; NS1 inh: -100%; Sm TGR inh: -7%; Pf growth 48h: inconclusive

How did COc1ccc(CNC(=O)c2cc3c(s2)-c2c(C)cccc2OC3)cc1 do in these assays?
Sm TGR inh: -31%

Results for COc1cc(/C=N/NC(=O)c2cc(-c3ccco3)nc3ccccc23)cc(OC)c1O ?
CHX counter: 9; Pf growth 96h: -20%; Shiga inhibitor: 4; NS1 inh: 9%; Sm TGR inh: 45µM*; Pf growth 48h: inconclusive

How did CCCN(CC(=O)Nc1cccc(S(N)(=O)=O)c1)CC(=O)Nc1ccc(F)c(F)c1F do in these assays?
CHX counter: -1; Pf growth 96h: 3%; Shiga inhibitor: -1; NS1 inh: 12%; Sm TGR inh: -1%; Pf growth 48h: -1%

How did Cc1cc(F)ccc1S(=O)(=O)Nc1ccccc1C(=O)NC1CCN(Cc2ccccc2)CC1 do in these assays?
Pf growth 96h: 3.3µM*; Sm TGR inh: 2%; Pf growth 48h: 2.9µM*

Results for O=C(CCSCCc1ccccn1)Nc1ccccc1C(F)(F)F ?
Sm TGR inh: 7%

Results for CN(Cc1ccccc1)C(=O)c1ccc2c(c1)N(Cc1ccccc1F)C(=O)c1ccccc1S2(=O)=O ?
Sm TGR inh: -9%

What do the screens show for `COc1ccccc1NC(=O)CN(C)S(=O)(=O)c1cc(C)ccc1OC`?
CHX counter: 1; Pf growth 96h: -24%; Shiga inhibitor: -17; NS1 inh: -17%; Sm TGR inh: 12%

What do the screens show for `COc1ccc(S(=O)(=O)NCc2nc3nc(C)cc(C)n3n2)cc1OC`?
CHX counter: -2; Pf growth 96h: 5.2µM*; Shiga inhibitor: -8; NS1 inh: -2%; Sm TGR inh: 2%; Pf growth 48h: 13%

Results for Cc1cnc(CN2CCCC(C(=O)c3ccc4c5c(cccc35)CC4)C2)[nH]1 (stereo not drawn) ?
CHX counter: -3; Pf growth 96h: inconclusive; Shiga inhibitor: -10; NS1 inh: 8%; Pf growth 48h: inconclusive

What do the screens show for `C#CCn1cc(/C=N/NC(=O)COc2cccc3cccnc23)c2ccccc21`?
CHX counter: 12*; Pf growth 96h: 11%; Shiga inhibitor: 26*; NS1 inh: 4%; Sm TGR inh: -4%; Pf growth 48h: 0%

Results for O=C(c1ccccn1)N(c1ccccc1)C1(C(=O)NC2CCCCC2)CCCCC1 ?
CHX counter: 3; Pf growth 96h: 16%; Shiga inhibitor: -8; Sm TGR inh: -4%; Pf growth 48h: -2%

Results for CC(C)[C@H](NC(=O)c1ccc(F)cc1)C(=O)N(C)Cc1cccs1 ?
Pf growth 96h: -31%; Sm TGR inh: -1%; Pf growth 48h: -26%

Results for Cc1nc(CNC(=O)CC2C(=O)NCCN2Cc2ccoc2)nc2c1CCCC2 (stereo not drawn) ?
CHX counter: -3; Pf growth 96h: -9%; Shiga inhibitor: -7; NS1 inh: -3%; Sm TGR inh: 14µM*; Pf growth 48h: 3%

Results for COc1ccc(OC)c(CN2CCN(Cc3cc(=O)oc4cc(O)ccc34)CC2)c1 ?
CHX counter: -2; Pf growth 96h: 2.6µM*; Shiga inhibitor: 25; NS1 inh: 4%; Sm TGR inh: -16%; Pf growth 48h: 3.7µM*

How did CCNC(=S)N1CCc2ccccc2C1 do in these assays?
CHX counter: 9; Pf growth 96h: 3%; Shiga inhibitor: -4; NS1 inh: 2%; Sm TGR inh: 4%; Pf growth 48h: 24%

What do the screens show for `Cc1ccc(S(=O)(=O)CC(c2ccccc2)N2CCOCC2)cc1` (stereo not drawn)?
CHX counter: 1; Pf growth 96h: 9.3µM*; Shiga inhibitor: -13; NS1 inh: -6%; Sm TGR inh: 0%; Pf growth 48h: 2%

Results for CN(C)S(=O)(=O)c1cc(NC(=O)CNCc2ccccc2)ccc1Cl ?
CHX counter: 41*; Pf growth 96h: inconclusive; Shiga inhibitor: 67*; NS1 inh: 2%; Sm TGR inh: 1%; Pf growth 48h: -11%

How did CCOC(=O)c1sc2ccccc2c1S(=O)(=O)Nc1cccc(C(F)(F)F)c1 do in these assays?
Sm TGR inh: -3%

What do the screens show for `COc1cccc(NC(=O)CCCCCN2C(=O)[C@@H]3Cc4ccccc4CN3C2=O)c1`?
CHX counter: 9; Pf growth 96h: 12µM*; Shiga inhibitor: -5; NS1 inh: -2%; Sm TGR inh: 5%; Pf growth 48h: inconclusive

How did CCOC(=O)C1=C(O)/C(=C\c2cc(C)n(-c3ccccc3F)c2C)N=C1C do in these assays?
CHX counter: 20; Pf growth 96h: inconclusive; Shiga inhibitor: 31; Sm TGR inh: 25µM*; Pf growth 48h: inconclusive

What do the screens show for `CC(C)(C)NC(=S)NCc1ccco1`?
CHX counter: -5; Pf growth 96h: inconclusive; Shiga inhibitor: -33; NS1 inh: 20%; Sm TGR inh: 25µM*; Pf growth 48h: inconclusive

What do the screens show for `CCOC(=O)c1cc(-c2ccc(C)cc2)n(CC(=O)NC2CCCCCC2)c1C`?
Sm TGR inh: 7%

Results for O=C(O)c1cc(NS(=O)(=O)c2ccc3ccccc3c2)ccc1O ?
CHX counter: -3; Pf growth 96h: -23%; Shiga inhibitor: -5; NS1 inh: -6%; Sm TGR inh: -18%; Pf growth 48h: -23%[0.00184 µM]

How did CC(=Nc1ccccc1)C1=C(O)CC(C)(C)CC1=O do in these assays?
CHX counter: 22*; Pf growth 96h: inconclusive; Shiga inhibitor: 45; Sm TGR inh: 1%; Pf growth 48h: 14%

Compound activity deposited in PubChem BioAssay by National Center for Advancing Translational Sciences (NCATS).
